Screening results as filed in PubChem.
In the library only some 2.4% were active in any assay of this set; here they are far more common.
Pol kappa inh-1: blocks human DNA polymerase kappa activity | Q9UBT6 | purified Pol kappa, fluorescent DNA synthesis assay, 10 min | Potency, µM (doses to about 107 µM), actives largely listed as inhibitors | 400,000 tested, 0.53% active | AID 588579
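Kinetic fluorescence screen: compound preincubated 15 min RT with 10 nM enzyme; 50 nM substrate (final) initiates; reads at 0/10 min.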
Pol beta inh: inhibitors of human DNA polymerase beta; 340,000 tested, 1.3% active; Pol beta primer extension/strand displacement, fluorescence kinetic; Potency, µM (top dose mostly 114 µM), hits mostly inhibitors
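Human Pol beta at 10 nM; strand-displacement substrate 50 nM final. Compound exposure 15 min at room temperature before start, reaction 10 min at room temperature.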
POLI inh: blocks human DNA polymerase iota activity; Potency, µM (titrated, usually from 115 µM), actives largely listed as inhibitors; Q9UNA4; Pol iota fluorescent replication assay, 10 min; 390,000 tested, 1% active
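Fluorescent replication assay read twice, at 0 min and 10 min after adding 50 nM (final) substrate. Enzyme (10 nM) and compounds were first incubated 15 min at room temperature; enzyme-free buffer wells were negative controls.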
WRN helicase inh: WRN helicase (human) inhibition. Potency, µM (titrated, usually from 114 µM), actives largely listed as inhibitors. Q14191. AID 651768. 360,000 tested, 0.46% active. WRN helicase unwinding, fluorescent forked duplex, kinetic; further: nearly all actives have a fitted effect of over 55% in size
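Kinetic fluorescence helicase assay: unwinding of a quenched forked DNA duplex (100 nM final) with 2 mM ATP final raises red fluorescence (525/598 nm). Compounds sat 15 min at room temperature with 20 nM WRN beforehand.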
Pol eta inh-1: inhibitors of human DNA polymerase eta | Q9Y253 | recombinant Pol eta, fluorescent DNA replication assay | Potency, µM (highest dose often 114 µM), actives largely listed as inhibitors | 390,000 tested, 1.2% active | AID 588591
Target sequence (Q9Y253 whole entry, looked up): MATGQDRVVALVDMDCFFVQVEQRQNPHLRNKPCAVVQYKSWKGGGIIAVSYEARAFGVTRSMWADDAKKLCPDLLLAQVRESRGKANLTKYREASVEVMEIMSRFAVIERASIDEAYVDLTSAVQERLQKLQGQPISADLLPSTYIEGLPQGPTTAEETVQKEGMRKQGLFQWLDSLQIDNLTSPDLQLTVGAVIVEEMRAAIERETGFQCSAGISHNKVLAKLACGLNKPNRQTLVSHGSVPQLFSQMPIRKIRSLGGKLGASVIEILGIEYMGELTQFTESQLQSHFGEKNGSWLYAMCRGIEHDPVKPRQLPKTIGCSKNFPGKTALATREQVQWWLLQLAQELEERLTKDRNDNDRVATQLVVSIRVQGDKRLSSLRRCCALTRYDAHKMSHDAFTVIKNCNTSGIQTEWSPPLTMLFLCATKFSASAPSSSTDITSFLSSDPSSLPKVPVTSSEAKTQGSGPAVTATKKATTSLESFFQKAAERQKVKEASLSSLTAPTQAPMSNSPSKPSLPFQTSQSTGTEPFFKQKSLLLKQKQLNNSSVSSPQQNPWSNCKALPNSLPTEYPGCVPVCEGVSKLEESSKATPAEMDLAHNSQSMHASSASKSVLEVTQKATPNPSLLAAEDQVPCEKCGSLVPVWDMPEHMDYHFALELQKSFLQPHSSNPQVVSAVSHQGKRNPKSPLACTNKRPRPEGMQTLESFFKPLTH
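Pol eta at 10 nM preincubated with compounds 15 min at room temperature; reaction started with fluorescent substrate (50 nM final) and read kinetically at 0 and 10 min.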
FEN1 inh: inhibitors of human flap endonuclease 1; P39748; Recombinant FEN1 flap cleavage, fluorescence, 15 min; Potency, µM (series often up to 114 µM), usual class: inhibitors; 390,000 tested, 0.35% active; AID 588795; further: nearly all actives have a fitted effect of over 65% in size
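Reaction started by adding substrate (50 nM final) to 10 nM enzyme after 15 min room-temperature compound preincubation. Reads at 0 and 15 min, with data normalized and fitted to a four-parameter Hill equation.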
PGK validate: validation of Trypanosoma brucei phosphoglycerate kinase inhibitors; shares compounds with Pol kappa inh-1; 500 tested, 79% active; Potency, µM (titrated, usually from 57.5 µM), actives largely listed as inhibitors; TbPGK coupled GAPDH assay, Kinase-Glo luminescence; further: nearly all actives have a fitted effect of over 65% in size
POLI cherry-pick: Human Pol iota inhibitor confirmatory assay; AID 720496; shares compounds with Pol kappa inh-1; 1,500 tested, 77% active; Potency, µM, most hits filed as inhibitors; Pol iota primer extension, TAMRA/BHQ fluorescence
Pol kappa inh-2: Pol kappa (human) inhibition, cherry-pick confirmation; shares compounds with Pol eta inh-1; purified Pol-kappa, fluorescent strand-displacement substrate; 920 tested, 76% active; Potency, µM, hits mostly inhibitors; AID 720501
Pol eta inh-2: Pol eta (human) inhibition, cherry-pick confirmation; Potency, µM, usual class: inhibitors; Pol eta primer extension, TAMRA/BHQ fluorescence, 10 min; 2,600 tested, 64% active; shares compounds with Pol eta inh-1
Each line names hits and unclear results; the compound was inactive in the other large screens (follow-up assays come after a bar, where shown); ! = not active in a repeat. The call rests on the fitted dose curve; in most records, active means well fitted curve in the direction sought with a large enough effect; inconclusive means small, poorly fitted or top-dose-only effect, or another doubt; inactive means no such curve, though single readings can be large; an effect the other way counts as inactive or inconclusive.

COc1ccc2cnn(Cc3ccccc3)c(=O)c2c1OC	none
O=[N+]([O-])c1ccc(Nc2ccccc2)c2nonc12	none
Cc1ccc(CNC(=O)/C=C/c2ccc(Br)o2)cc1	none
O=C(Cc1cccs1)OCC(=O)c1ccco1	Pol kappa inh-1 25µM, Pol beta inh 14µM, POLI inh inconclusive, WRN helicase inh inconclusive, Pol eta inh-1 8.9µM | POLI cherry-pick 75 | Pol eta inh-2 60
Cn1c(SCC(=O)N/N=C/C=C\c2ccco2)nc2ccccc21	Pol kappa inh-1 28.2µM, Pol beta inh 44.7µM, POLI inh 12.6µM, WRN helicase inh inconclusive, Pol eta inh-1 22.4µM, FEN1 inh inconclusive | POLI cherry-pick inconclusive | Pol kappa inh-2 67 | Pol eta inh-2 67.5
CCn1nc(-c2ccccc2C)nc2c(=O)n(C)c(=O)nc1-2	none (no result: Pol beta inh, WRN helicase inh, Pol eta inh-1) | POLI cherry-pick 1.2 | Pol eta inh-2 3.8
CC/C=C\C/C=C\C/C=C\CCCCCCCC(=O)O	Pol kappa inh-1 28µM!, POLI inh 13µM, WRN helicase inh 18µM, Pol eta inh-1 7.9µM (no result: Pol beta inh) | POLI cherry-pick 30 | Pol kappa inh-2 9.5 | Pol eta inh-2 24
O=C(CS(=O)c1ccc(C(F)(F)F)cc1[N+](=O)[O-])Oc1ccccc1 (centres undefined)	POLI inh inconclusive
CCCc1nc2scc(-c3ccccc3)c2c(=O)n1N	none
O=C1C=Cc2cccc3ccc(O)c1c23	none (no result: Pol beta inh)
CN1C(C(=O)Nc2ccccn2)C(=O)c2sc(Cl)cc2S1(=O)=O (centres undefined)	none (no result: Pol beta inh, POLI inh, WRN helicase inh, Pol eta inh-1, FEN1 inh)
C=CCOc1ccc(C=NNc2ccc(S(=O)(=O)Nc3ccccc3C(=O)O)cc2[N+](=O)[O-])cc1OC	Pol kappa inh-1 inconclusive, POLI inh 14µM, WRN helicase inh 50µM, Pol eta inh-1 inconclusive, FEN1 inh inconclusive (no result: Pol beta inh) | PGK validate 5.2µM | POLI cherry-pick 19 | Pol kappa inh-2 inconclusive | Pol eta inh-2 85
O=c1cc(-c2ccc(O)c(O)c2)oc2c1ccc1ccccc12	Pol kappa inh-1 35µM, POLI inh 10µM, WRN helicase inh inconclusive, Pol eta inh-1 3.2µM, FEN1 inh inconclusive (no result: Pol beta inh) | POLI cherry-pick 27 | Pol kappa inh-2 21 | Pol eta inh-2 4.8
Nc1c(C(=O)Nc2ccc(C(F)(F)F)cc2)sc2nc(-c3cccs3)ccc12	Pol beta inh inconclusive (no result: WRN helicase inh)
CCOc1ccccc1NC(=O)COc1cccc(-n2cnnn2)c1	none
O=C(N=Nc1c(O)[nH]c2ccc([N+](=O)[O-])cc12)c1cc(-c2ccccc2Cl)nc2ccccc12	Pol beta inh inconclusive, POLI inh inconclusive, Pol eta inh-1 inconclusive | Pol kappa inh-2 inconclusive
Cc1ccc(NC(=O)CN2C(=O)N/C(=C\c3cccn3-c3ccc(C(=O)NS(C)(=O)=O)cc3)C2=O)cc1	none (no result: Pol kappa inh-1, Pol beta inh, POLI inh, WRN helicase inh, Pol eta inh-1, FEN1 inh) | Pol eta inh-2 inconclusive
O=Cc1ccc2oc3nc4n(c(=O)c3c(=O)c2c1)CCCS4	Pol kappa inh-1 20µM, Pol beta inh 8.91µM, POLI inh 7.94µM, WRN helicase inh 20µM, Pol eta inh-1 2.51µM, FEN1 inh 50.1µM | POLI cherry-pick 4.74 | Pol kappa inh-2 8.44 | Pol eta inh-2 10.7
COc1ccc(Cc2nc3ccccc3n2CC(=O)N/N=C/c2ccc(C)cc2O)cc1OC	Pol kappa inh-1 inconclusive, Pol beta inh 7.9µM, POLI inh 20µM, Pol eta inh-1 inconclusive, FEN1 inh inconclusive | POLI cherry-pick 9.5 | Pol kappa inh-2 30 | Pol eta inh-2 67
COc1ccc(C(CC(=O)N2CCCCC2)c2c(OC)cc(OC)c3c(-c4ccccc4)cc(=O)oc23)cc1 (centres undefined)	Pol kappa inh-1 50.1µM, Pol beta inh 25.1µM, POLI inh 70.8µM, Pol eta inh-1 20µM | POLI cherry-pick 42.3 | Pol eta inh-2 inconclusive
O=C(O)C1Oc2cc3ccccc3cc2O1	Pol beta inh 7.9µM, POLI inh 28µM, Pol eta inh-1 18µM | POLI cherry-pick 75 | Pol kappa inh-2 8.4 | Pol eta inh-2 48
COc1ccc(NC(=O)C2=C(C)Nc3nc(SCc4ccccc4C)nn3C2c2cc(OC)c(O)c(OC)c2)cc1 (centres undefined)	Pol beta inh 8.9µM, POLI inh 28µM, Pol eta inh-1 inconclusive (no result: WRN helicase inh) | POLI cherry-pick inconclusive | Pol kappa inh-2 inconclusive
CCOC(=O)/C(N=Nc1sc(C(=O)OCC)c(C)c1C(=O)OCC)=C(\C)O	none (no result: Pol kappa inh-1, POLI inh, WRN helicase inh, Pol eta inh-1, FEN1 inh)
Cn1nc(-c2ccc(F)cc2)nc2c(=O)n(C)c(=O)nc1-2	none (no result: Pol beta inh, WRN helicase inh, Pol eta inh-1) | POLI cherry-pick 1.3 | Pol eta inh-2 0.85
COc1ccccc1Oc1ncnc2c1oc1ccccc12	none
O=C(O)C1C2C=CC(CC2)C1C(=O)O (centres undefined)	Pol kappa inh-1 inconclusive, Pol beta inh 17.8µM, POLI inh inconclusive, WRN helicase inh inconclusive, Pol eta inh-1 11.2µM | PGK validate 11.6µM | Pol kappa inh-2 29.9 | Pol eta inh-2 inconclusive
O=C(O)C1=C(Nc2ccccc2)OCC1=O	POLI inh inconclusive
Cc1ccn2c(=O)nc(SCC(=O)NCc3ccccc3Cl)nc2c1	POLI inh 56.2µM, WRN helicase inh inconclusive, Pol eta inh-1 17.8µM (no result: Pol beta inh) | POLI cherry-pick 67 | Pol kappa inh-2 26.7 | Pol eta inh-2 60.1
CCN(CC)c1ccc(C(=O)c2ccccc2C(=O)O)c(O)c1	none
CCN(C(=O)COC(=O)/C=C/c1ccc(C)o1)c1c(N)n(Cc2ccccc2)c(=O)[nH]c1=O	none (no result: Pol beta inh)
CCCC[N+](C)(C)CCC(=O)NC(C)(C)CS(=O)(=O)[O-]	Pol beta inh 20µM, POLI inh inconclusive, Pol eta inh-1 12.6µM | PGK validate inconclusive | Pol eta inh-2 75.7
CC(=O)c1ccc2noc(-c3ccccc3)c2c1	none
CC(C)(C)c1ccc(-c2nc(SCC(=O)Nc3ccc(Cl)cc3)[nH]c(=O)c2C#N)cc1	Pol kappa inh-1 inconclusive, Pol beta inh 79.4µM, POLI inh 44.7µM, Pol eta inh-1 28.2µM, FEN1 inh 20µM (no result: WRN helicase inh) | POLI cherry-pick inconclusive | Pol kappa inh-2 inconclusive | Pol eta inh-2 inconclusive
